Data published in PubChem BioAssay (NCATS).
Values joined by “and” are separate entries in the source; they are usually repeats but may differ in a detail not shown here. Equal values may be shown once. Inconclusive results are not listed. Entries that show only a call come without a potency. Active and inactive are the calls of the source. Unless noted, calls follow the shape of the dose curve; as a rule, active = well fitted curve in the direction sought with a large enough effect; inconclusive = small, poorly fitted or top-dose-only effect, or another doubt; inactive = no such curve, though single readings can be large; an effect the other way counts as inactive or inconclusive.

Key:
[1] = Cell Viability - Hek293 (AID 427;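 active = compounds whose dose-response curve shows a full or clear partial loss of cell viability, called from curve shape rather than a numeric limit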;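 also: potency is read from the fitted curve at half-maximal effect; cells exposed to compound for 40 hours at 37 °C before reading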); details: qHTS
Outline: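 qHTS, human embryonic kidney (adenovirus-transformed) cells; 40 hr cpd, 37 °C; CellTiter-Glo ATP luminescence. Norm: DMSO = 0, 100 uM tamoxifen = 100% inhibition. Hill-fit AC50.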

[2] = Cell Viability - SK-N-SH (AID 435; calls by dose curve; also: potency is read from the fitted curve at half-maximal effect); details: SK-N-SH neuroblastoma cell viability qHTS
Outline: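 qHTS cytotoxicity: CellTiter-Glo ATP luminescence after 40 h compound exposure of human neuroblastoma SK-N-SH cells at 37 °C. AC50 derived by Hill-equation fitting, with DMSO as basal and 100 uM tamoxifen as full inhibition.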

[3] = Cell Viability - N2a (AID 540); details: N2a mouse neuroblastoma cell viability; activity change, negative = cytotoxicity: at 92.2 µM (top of the series); also: nearly all actives have a fitted effect of over 45% in size
Outline: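 Mouse neuroblastoma N2a cells, 1500/well, exposed to compounds 40 h at 37 °C in complete medium. Viability measured as cellular ATP by CellTiter-Glo luminescence; AC50 from Hill fits of concentration-response.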

[4] = Cell Viability - SH-SY5Y (AID 544); details: SH-SY5Y neuroblastoma cell viability; viability change, negative = cytotoxic: at 92.2 µM (top of the series); also: nearly all actives have a fitted effect of over 55% in size
Outline: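 SH-SY5Y human neuroblastoma cells (1500/well) incubated 5 h, then compound-treated 40 h at 37 °C in complete medium. Viability read as intracellular ATP by CellTiter-Glo luminescence after 20 min; AC50 from Hill-equation fits of qHTS concentration-response.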

[5] = Cell Viability - Renal Proximal Tubule (AID 545); details: renal proximal tubule cells viability, primary cells of rat origin; activity change, negative = cytotoxicity: at 91.7 µM (top of the series); also: nearly all actives have a fitted effect of over 40% in size; also: potency is read from the fitted curve at half-maximal effect
Outline: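 Viability taken as intracellular ATP (CellTiter-Glo luminescence) after 40 hr, 37 °C compound treatment of primary proximal tubule cells from rat kidney, 1000 cells/well; Hill-equation fits of qHTS concentration-response data gave AC50.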

[6] = Cell Viability - LYMP2-001 (AID 921); details: LYMP2-001 lymphoblastoid cell viability; series mostly up to 92.2 µM; also: nearly all actives have a fitted effect of over 70% in size
Outline: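 Cellular ATP loss read by luciferase luminescence after 24 h compound exposure at 37 C in complete medium. LYMP2-001 lymphoblastoid cells, 2500/well; qHTS concentration-response data fitted with Hill equation for AC50.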

[7] = MultiTox-Fluor Cytotoxicity Assay - LYMP1-002 - Dead Cells (AID 960); details: LYMP1-002 lymphoblastoid cells, dead-cell protease fluorescence; series mostly up to 46.1 µM;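 also: cells exposed to compound for 16 h at 37 °C; nearly all actives have a fitted effect of over 60% in size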
Outline: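 Human lymphoblastoid LYMP1-002 cells, 2500/well, treated 16 h at 37 C; dead-cell protease cleavage of bis-AAF-R110 read by fluorescence (485/520); normalized to DMSO and 15 uM tetraoctylammonium bromide; AC50 from Hill fit.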

[8] = Cell Viability - LYMP2-005 (AID 967); details: LYMP2-005 lymphoblastoid cell viability; series mostly up to 92.2 µM
Outline: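 LYMP2-005 human lymphoblastoid cells (2500/well) were treated with compounds for 24 h at 37 C. Intracellular ATP was then measured by CellTiter-Glo luminescence after 30 min at room temperature. AC50 values came from Hill-equation fits of qHTS concentration-response data.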

[9] = Cell Viability - LYMP2-009 (AID 968); details: LYMP2-009 lymphoblastoid cell viability; series mostly up to 92.2 µM; also: nearly all actives have a fitted effect of over 55% in size
[10] = Cell Viability - LYMP2-015 (AID 971); details: LYMP2-015 lymphoblastoid cell viability; series mostly up to 92.2 µM; also: nearly all actives have a fitted effect of over 55% in size
Outline: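 LYMP2-015 human lymphoblastoid cells (2500/well) in complete medium, compound-treated 24 h at 37 C; viability read as cellular ATP by CellTiter-Glo luminescence after 30 min at room temperature. AC50 from Hill-equation fits of qHTS concentration-response data.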

[11] = Cell Viability - LYMP2-017 (AID 972); details: LYMP2-017 lymphoblastoid cell viability; series mostly up to 92.2 µM; also: nearly all actives have a fitted effect of over 55% in size
Outline: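 LYMP2-017 human lymphoblastoid cells (2500/well) settled 5 hr at 37 C, then exposed to compound 24 hr at 37 C in complete medium. Viability taken as intracellular ATP by CellTiter-Glo luminescence after 30 min at RT; AC50 from Hill fits.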

[12] = Cell Viability - LYMP2-019 (AID 973); details: LYMP2-019 lymphoblastoid cell line viability; series mostly up to 92.2 µM; also: nearly all actives have a fitted effect of over 55% in size
Outline: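 Human lymphoblastoid LYMP2-019 cells (2500/well) preincubated 5 h at 37 C, then treated 24 h at 37 C in complete medium. Viability by CellTiter-Glo ATP luminescence after 30 min at room temperature; AC50 from Hill fits.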

[13] = Cell Viability - LYMP2-010 (AID 981); details: LYMP2-010 lymphoblastoid cell viability, qHTS; series mostly up to 92.2 µM; also: nearly all actives have a fitted effect of over 55% in size
Outline: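 Human lymphoblastoid LYMP2-010 cells (2500/well) treated 24 h at 37 C in complete medium; viability read as intracellular ATP by CellTiter-Glo luminescence. AC50 from Hill fits of concentration-response data; tetraoctylammonium bromide positive control.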

[14] = qHTS assay for small molecule agonists of retinoid X receptor alpha signaling (AID 588544; calls by dose curve); details: HEK293T RXRa-UAS-bla, beta-lactamase reporter, 18 h; 530 nm emission
[15] = biological target: Retinoic acid receptor RXR-alpha (Homo sapiens) (UniProt P19793); assay: as above; details: HEK293T RXRa-UAS-bla, beta-lactamase reporter, 18 h; series mostly up to 76.7 µM
Chain of Retinoic acid receptor RXR-alpha (Homo sapiens) (P19793 whole entry, looked up): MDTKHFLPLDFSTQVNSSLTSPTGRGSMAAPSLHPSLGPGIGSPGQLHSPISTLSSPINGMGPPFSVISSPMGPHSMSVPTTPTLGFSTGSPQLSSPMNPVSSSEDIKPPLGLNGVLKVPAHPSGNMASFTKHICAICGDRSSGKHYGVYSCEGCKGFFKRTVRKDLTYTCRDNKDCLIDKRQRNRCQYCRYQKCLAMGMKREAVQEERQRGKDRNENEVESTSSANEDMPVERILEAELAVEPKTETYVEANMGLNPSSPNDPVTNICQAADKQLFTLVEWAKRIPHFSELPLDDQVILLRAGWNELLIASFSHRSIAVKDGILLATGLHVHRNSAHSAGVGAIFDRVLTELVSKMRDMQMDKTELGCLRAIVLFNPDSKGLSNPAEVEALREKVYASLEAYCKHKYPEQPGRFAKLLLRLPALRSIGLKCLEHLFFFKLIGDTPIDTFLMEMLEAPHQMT

[16] = biological target: Thyroid hormone receptor beta (Homo sapiens) (UniProt P10828); assay: qHTS assay for small molecule agonists of thyroid hormone receptor beta signaling (AID 588545; calls by dose curve); details: TR-UAS-bla GripTite HEK 293, beta-lactamase ratio, agonist mode, 18 h; series mostly up to 76.7 µM
Chain of Thyroid hormone receptor beta (Homo sapiens) (P10828 whole entry, looked up): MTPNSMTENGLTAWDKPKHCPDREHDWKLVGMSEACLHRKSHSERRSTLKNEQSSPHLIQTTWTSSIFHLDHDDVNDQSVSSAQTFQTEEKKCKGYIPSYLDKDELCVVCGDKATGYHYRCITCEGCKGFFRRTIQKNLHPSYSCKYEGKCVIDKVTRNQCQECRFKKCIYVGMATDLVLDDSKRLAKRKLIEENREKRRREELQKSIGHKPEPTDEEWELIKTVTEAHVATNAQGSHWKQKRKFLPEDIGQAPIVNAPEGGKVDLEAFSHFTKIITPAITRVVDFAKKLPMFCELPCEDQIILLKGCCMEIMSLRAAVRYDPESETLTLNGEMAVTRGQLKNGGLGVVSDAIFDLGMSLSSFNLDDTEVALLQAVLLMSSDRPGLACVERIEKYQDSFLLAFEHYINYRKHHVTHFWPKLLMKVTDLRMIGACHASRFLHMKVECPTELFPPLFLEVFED
Outline: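 Beta-lactamase reporter activity under TR response element control is measured in HEK 293 cells after 18 hrs compound exposure. Signal is ratiometric CCF4 fluorescence, 460/530 nm.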

[17] = qHTS assay for small molecule disruptors of the mitochondrial membrane potential - 5 hr assay (AID 651755; calls by dose curve; also: nearly all actives have a fitted effect of over 40% in size; also: potency is read from the fitted curve at half-maximal effect); details: JC-1-type ratio dye; series mostly up to 92.2 µM
Outline: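 HepG2, 2,000 cells/well, overnight attach; cpd or DMSO 5 hr, 37C/5% CO2; Mito-MPS 30 min 37C; fluor 490/535 + 540/590 nm.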

[18] = qHTS assay for small molecule agonists of the antioxidant response element (ARE) signaling pathway measured by Nrf2-dependant transcriptional activity (AID 720636; active = well fitted curve in the direction sought with a large enough effect in the repeat runs; an effect the other way counts as inactive or inconclusive;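 also: HepG2 cells with an ARE-driven luciferase reporter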); details: ARE-luc HepG2, Nrf2 luciferase reporter, 16 h; series mostly up to 92.4 µM
Outline: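 In HepG2 cells engineered with an Nrf2-responsive luciferase gene, ARE induction was quantified as luminescence after 16 hr compound treatment at 37 C.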

[19] = qHTS assay for small molecule disruptors of the mitochondrial membrane potential - 1 hr assay (AID 651754; calls by dose curve; also: nearly all actives have a fitted effect of over 35% in size; also: potency is read from the fitted curve at half-maximal effect); details: series mostly up to 92.2 µM
Outline: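 HepG2 cells, attached overnight, were exposed to compound for 1 hr at 37C, then stained 30 min with a potentiometric dye. Ratio of red aggregate (590nm) to green monomer (535nm) fluorescence reports membrane potential; collapse shifts signal toward green.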

[20] = biological target: Nuclear receptor subfamily 1 group I member 2 (Rattus norvegicus) (UniProt Q9R1A7); assay: qHTS assay for small molecule activators of the rat pregnane X receptor (rPXR) signaling pathway (AID 651751; call rule not given here); details: rPXR reporter cells, luciferase (One-Glo), 24 h
Chain of Nuclear receptor subfamily 1 group I member 2 (Rattus norvegicus) (Q9R1A7 whole entry, looked up): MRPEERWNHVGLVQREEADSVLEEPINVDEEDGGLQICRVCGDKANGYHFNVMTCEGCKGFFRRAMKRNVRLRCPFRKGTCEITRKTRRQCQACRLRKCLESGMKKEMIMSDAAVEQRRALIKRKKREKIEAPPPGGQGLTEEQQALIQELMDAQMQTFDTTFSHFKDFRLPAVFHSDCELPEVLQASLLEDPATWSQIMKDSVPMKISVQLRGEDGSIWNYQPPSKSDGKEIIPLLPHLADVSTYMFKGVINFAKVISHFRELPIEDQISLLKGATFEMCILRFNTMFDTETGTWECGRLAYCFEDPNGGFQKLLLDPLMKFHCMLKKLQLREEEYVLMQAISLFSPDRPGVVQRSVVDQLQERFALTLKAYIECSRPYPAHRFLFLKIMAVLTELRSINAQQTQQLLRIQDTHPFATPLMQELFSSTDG

SMILES | Potency [1] | Potency [2] | activity change, negative = cytotoxicity [3] | Potency [4] | Potency [5] | Potency [6] | Potency [7] | Potency [8] | Potency [9] | Potency [10] | Potency [11] | Potency [12] | Potency [13] | max response [14] | Potency [15] | Potency [16] | Potency [17] | Potency [18] | Potency [19] | max response [20]
COc1cc(-c2ccc(N=C=O)c(OC)c2)ccc1N=C=O | > 92 µM (inactive) | > 92 µM (inactive) | 4.66% (inactive) | inactive | inactive | inactive | inactive | inactive | inactive | inactive | inactive | inactive | inactive | -18.6% | inactive | inactive | inactive | inactive |  | 
CCOC(=O)C1OC1c1ccccc1 (configuration not stated) | > 92 µM (inactive) | > 92 µM (inactive) | 0.144% (inactive) | inactive | inactive | inactive | inactive | inactive | inactive | inactive | inactive | inactive | inactive | 2.55% | inactive | inactive | inactive | inactive | inactive | 9.31% (inactive)
OC1CCCCC1 | > 92 µM (inactive) | > 92 µM (inactive) | -3.26% (inactive) | inactive | inactive | inactive | inactive | inactive | inactive | inactive | inactive | inactive | inactive | -4.1% | inactive | inactive |  | inactive |  | 1.53% (inactive)
C=CC1CO1 (configuration not stated) | > 92 µM (inactive) | > 92 µM (inactive) | 2.77% (inactive) | inactive | inactive | inactive | inactive | inactive | inactive | inactive | inactive | inactive | inactive | -16.9% | inactive | inactive | inactive | inactive | inactive | 4.12% (inactive)
C[C@@H]1CC2(OC(O)[C@]3(C)O[C@H]23)O[C@H]2C[C@@]3(C)[C@@H]4CC[C@H]5C(C)(C)C(O[C@@H]6OC[C@@H](O)[C@H](O)[C@H]6O)CC[C@@]56C[C@@]46CC[C@]3(C)[C@@H]12 (some centres not stated) |  | > 92 µM (inactive) | -12.9% (inactive) |  | 31.6 µM (active) |  |  | inactive | inactive | inactive | inactive |  |  |  |  |  |  | inactive |  | -9.9% (inactive)
Nc1cc([N+](=O)[O-])ccc1O | > 92 µM (inactive) | > 92 µM (inactive) |  | inactive | inactive | inactive | inactive | inactive | inactive | inactive | inactive | inactive | inactive | -3.91% and 2.48% | inactive | inactive | 29.8 µM (active) |  | 29.8 µM (active) | 5.65% (inactive) and 2.03% (inactive)
Oc1ccc2c(c1)OCO2 | > 92 µM (inactive) | > 92 µM (inactive) |  | inactive | inactive | inactive | inactive | inactive | inactive | inactive | inactive | inactive | inactive | -4.36% | inactive | inactive | inactive | inactive | inactive | -0.719% (inactive)
